Laboratory results published in the supplement of paper PMC12067093, “Discovery and optimisation of a covalent ligand for TRIM25 and its application to targeted protein ubiquitination” (Chemical Science, 2025).
Of roughly 21,000 targets only a part is listed; those with the largest changes were picked by preference.

Compound: CC1Cc2ccccc2N1C(=O)C1CCCN(C1)C(=O)CCl (mixture of isomers) [TRIM25 ligand 11 (diastereomer mixture)]
Experiment: probe-labelled cysteine peptide fold change vs DMSO (competition) (log2 fold change); higher = less target engagement (more negative = stronger competition)
Conditions: THP-1, incubation time: 4 h
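Note: competitive chemoproteomic profiling in live THP-1 cells with an iodoacetamide desthiobiotin (IA-DTB) probe, comparing probe-labelled peptide intensities in compound-treated cells against DMSO-treated controls.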

Chain of UniProt P52701 (P52701 whole entry, looked up): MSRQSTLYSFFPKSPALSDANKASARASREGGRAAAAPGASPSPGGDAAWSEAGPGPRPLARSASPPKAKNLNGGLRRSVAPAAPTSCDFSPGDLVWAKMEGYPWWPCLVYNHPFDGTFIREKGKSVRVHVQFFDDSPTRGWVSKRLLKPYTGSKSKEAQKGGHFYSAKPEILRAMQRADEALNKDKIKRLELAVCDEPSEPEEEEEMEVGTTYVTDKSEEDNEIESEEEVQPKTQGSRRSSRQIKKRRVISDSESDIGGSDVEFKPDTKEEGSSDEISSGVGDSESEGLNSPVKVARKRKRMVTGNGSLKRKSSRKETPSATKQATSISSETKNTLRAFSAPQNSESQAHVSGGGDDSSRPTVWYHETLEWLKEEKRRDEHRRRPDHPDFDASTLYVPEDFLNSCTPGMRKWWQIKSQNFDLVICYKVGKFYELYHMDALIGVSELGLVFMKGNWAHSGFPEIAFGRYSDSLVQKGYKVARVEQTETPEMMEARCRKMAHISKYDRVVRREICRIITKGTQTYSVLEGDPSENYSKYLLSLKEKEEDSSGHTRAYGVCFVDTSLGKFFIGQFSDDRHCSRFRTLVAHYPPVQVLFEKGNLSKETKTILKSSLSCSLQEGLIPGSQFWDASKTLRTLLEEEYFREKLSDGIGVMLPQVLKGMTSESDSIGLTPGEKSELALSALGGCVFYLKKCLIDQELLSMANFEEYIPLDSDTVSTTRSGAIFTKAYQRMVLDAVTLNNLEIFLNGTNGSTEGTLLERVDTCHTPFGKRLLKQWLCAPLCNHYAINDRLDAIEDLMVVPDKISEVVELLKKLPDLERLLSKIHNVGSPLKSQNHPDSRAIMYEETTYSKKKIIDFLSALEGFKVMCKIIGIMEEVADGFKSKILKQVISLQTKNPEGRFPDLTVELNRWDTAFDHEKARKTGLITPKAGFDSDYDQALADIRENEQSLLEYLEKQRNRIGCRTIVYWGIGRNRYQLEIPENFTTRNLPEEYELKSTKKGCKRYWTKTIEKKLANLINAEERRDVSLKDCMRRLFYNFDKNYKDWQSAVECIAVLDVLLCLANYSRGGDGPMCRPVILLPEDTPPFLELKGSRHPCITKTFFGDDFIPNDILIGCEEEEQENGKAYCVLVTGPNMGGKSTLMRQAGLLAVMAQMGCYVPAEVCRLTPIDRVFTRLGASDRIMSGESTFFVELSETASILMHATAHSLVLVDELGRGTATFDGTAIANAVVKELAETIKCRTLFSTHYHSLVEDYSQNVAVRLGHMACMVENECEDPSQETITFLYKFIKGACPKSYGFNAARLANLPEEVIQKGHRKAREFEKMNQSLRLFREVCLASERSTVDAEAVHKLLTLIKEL
Chain of UniProt Q8N6R0 (Q8N6R0 whole entry, looked up): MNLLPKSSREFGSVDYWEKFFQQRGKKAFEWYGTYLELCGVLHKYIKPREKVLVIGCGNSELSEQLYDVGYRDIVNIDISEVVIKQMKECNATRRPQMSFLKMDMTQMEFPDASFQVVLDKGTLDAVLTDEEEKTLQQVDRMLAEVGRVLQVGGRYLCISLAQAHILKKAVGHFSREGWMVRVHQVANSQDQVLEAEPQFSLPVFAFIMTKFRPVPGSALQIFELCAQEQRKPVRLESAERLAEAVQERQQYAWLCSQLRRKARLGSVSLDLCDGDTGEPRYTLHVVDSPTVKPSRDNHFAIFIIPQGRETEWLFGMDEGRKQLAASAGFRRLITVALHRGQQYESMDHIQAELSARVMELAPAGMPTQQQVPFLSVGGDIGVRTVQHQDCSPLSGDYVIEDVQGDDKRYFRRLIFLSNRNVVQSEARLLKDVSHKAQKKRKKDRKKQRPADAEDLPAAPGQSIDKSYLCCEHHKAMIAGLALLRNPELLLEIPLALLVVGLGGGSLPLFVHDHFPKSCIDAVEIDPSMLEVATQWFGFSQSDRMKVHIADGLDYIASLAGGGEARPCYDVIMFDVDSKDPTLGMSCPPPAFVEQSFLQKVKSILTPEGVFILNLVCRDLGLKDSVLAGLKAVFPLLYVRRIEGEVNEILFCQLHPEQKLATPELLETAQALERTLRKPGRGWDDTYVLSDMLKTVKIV
Chain of UniProt P49959 (P49959 whole entry, looked up): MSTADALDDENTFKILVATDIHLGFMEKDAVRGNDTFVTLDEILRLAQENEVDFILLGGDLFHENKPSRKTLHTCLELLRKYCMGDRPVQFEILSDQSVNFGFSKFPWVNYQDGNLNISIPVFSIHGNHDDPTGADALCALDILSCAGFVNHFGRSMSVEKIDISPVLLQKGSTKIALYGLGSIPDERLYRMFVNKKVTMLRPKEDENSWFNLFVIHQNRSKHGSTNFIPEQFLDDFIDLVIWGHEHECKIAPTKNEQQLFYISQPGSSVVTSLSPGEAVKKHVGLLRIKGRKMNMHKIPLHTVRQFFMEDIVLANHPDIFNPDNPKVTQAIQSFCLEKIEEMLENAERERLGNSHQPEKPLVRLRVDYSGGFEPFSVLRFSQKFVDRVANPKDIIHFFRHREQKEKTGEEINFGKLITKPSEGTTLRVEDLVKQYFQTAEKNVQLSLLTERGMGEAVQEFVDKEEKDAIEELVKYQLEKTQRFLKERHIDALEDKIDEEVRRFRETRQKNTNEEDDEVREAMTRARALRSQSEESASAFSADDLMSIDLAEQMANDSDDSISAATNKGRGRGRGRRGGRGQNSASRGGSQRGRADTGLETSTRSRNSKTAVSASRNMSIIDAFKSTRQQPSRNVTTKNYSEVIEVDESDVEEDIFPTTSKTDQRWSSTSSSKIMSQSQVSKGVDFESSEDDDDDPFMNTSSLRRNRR
Chain of UniProt P54920 (P54920 whole entry, looked up): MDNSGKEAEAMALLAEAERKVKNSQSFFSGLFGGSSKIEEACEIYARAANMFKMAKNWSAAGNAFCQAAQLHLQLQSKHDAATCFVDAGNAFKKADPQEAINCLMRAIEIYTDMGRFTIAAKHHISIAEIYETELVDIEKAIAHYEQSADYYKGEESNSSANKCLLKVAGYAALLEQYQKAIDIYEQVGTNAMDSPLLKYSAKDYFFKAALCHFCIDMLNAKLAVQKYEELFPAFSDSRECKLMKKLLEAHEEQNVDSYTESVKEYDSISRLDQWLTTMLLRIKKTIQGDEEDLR
Chain of UniProt P33992 (P33992 whole entry, looked up): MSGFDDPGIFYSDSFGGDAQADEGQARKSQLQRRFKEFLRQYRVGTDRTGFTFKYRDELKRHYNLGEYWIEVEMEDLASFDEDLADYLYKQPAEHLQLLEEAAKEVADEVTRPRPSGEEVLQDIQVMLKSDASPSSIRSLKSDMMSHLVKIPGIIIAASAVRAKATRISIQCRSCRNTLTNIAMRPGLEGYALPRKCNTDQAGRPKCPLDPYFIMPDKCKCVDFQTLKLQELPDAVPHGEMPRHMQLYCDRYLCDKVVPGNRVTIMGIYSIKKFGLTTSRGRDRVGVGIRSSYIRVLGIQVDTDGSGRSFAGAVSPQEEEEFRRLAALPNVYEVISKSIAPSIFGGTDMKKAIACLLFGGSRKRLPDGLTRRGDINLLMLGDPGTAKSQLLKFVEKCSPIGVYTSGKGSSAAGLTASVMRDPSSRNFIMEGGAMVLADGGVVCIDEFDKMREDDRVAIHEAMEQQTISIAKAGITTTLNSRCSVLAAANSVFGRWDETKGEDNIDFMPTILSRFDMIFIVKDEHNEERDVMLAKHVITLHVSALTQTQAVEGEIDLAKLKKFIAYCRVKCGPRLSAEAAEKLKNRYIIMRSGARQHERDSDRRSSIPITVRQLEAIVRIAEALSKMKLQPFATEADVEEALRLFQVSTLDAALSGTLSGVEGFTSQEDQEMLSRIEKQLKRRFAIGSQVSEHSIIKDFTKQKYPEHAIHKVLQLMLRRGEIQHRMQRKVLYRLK

| Target | probe-labelled cysteine peptide fold change (10 µM) | probe-labelled cysteine peptide fold change (50 µM) |
| --- | --- | --- |
| MCM5_P33992_221_CVDFQTLK (UniProt P33992) | -0.0141 | 0.0951 |
| NAPA_P54920_103_KADPQEAINCLMR (UniProt P54920) | 0.0661 | 0.0556 |
| MSH6_P52701_1158+1165_QAGLLAVMAQMGCYVPAEVCR (UniProt P52701) | -0.115 | -0.66 |
| MRPS24_Q96EL2_103_FMWGTFPGCLADQLVLK (UniProt Q96EL2) | 0.183 | 0.203 |
| MRE11_P49959_249_HGSTNFIPEQFLDDFIDLVIWGHEHECK (UniProt P49959) | -0.0677 | -0.0212 |
| METTL13_Q8N6R0_226_FRPVPGSALQIFELCAQEQR (UniProt Q8N6R0) | 0.025 | -0.292 |
